Compounds with a hit are over-represented: about 18% of the library has one in this group of screens.
IL1B secr inh: inhibitors of inflammasome signaling (IL-1 beta secretion); activity change, % at 57.5 µM; hit rate 4.7% among 360,000; THP-1 LPS/ATP IL-1B secretion, AlphaLISA, 16 h; hits give low values; in the data active = activity change below about -50%; inconclusive = mostly about -30% to -49%
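THP-1 cells pretreated 1 hr with compounds (up to 57.5 uM final), then stimulated with LPS (250 ng/mL final) plus ATP (1.25 mM final); secreted IL-1B measured by AlphaLISA after 16 hr, decreased signal indicating inhibition.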
LDHA inh: LDHA (human) enzyme inhibition. activity change, % (values are at about 110 or 230 µM). hit rate 0.15% among 480,000. purified LDHA, NADH/diaphorase-resazurin fluorescence; hits give low values; in the data active = activity change below about -30%; inconclusive = mostly about -25% to -30%;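 also: plate controls were DMSO wells for no effect and wells without enzyme for full effect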
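Human LDH5 at 2 nM final in Tris HCl pH 7.4 with 0.06 mM NADH and 0.2 mM pyruvate, reacted 5 minutes at room temperature. Remaining NADH coupled via diaphorase/resazurin; resorufin fluorescence read at 0 and 20 minutes, normalized to enzyme-free and DMSO wells.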
RORgamma inh: inhibitors of mouse ROR gamma transcriptional activity. AID 2551. hit rate 5.4% among 310,000. Drosophila S2 Gal4-RORgamma UAS-luciferase reporter, 20 h. Potency, µM (doses to about 53.6 µM), for the others: at the top dose activity change, negative = inhibition, usual class: inhibitors; also: potency is read from the fitted curve at half-maximal effect; nearly all actives have a fitted effect of over 60% in size
Target sequence (P51450 whole entry, looked up, the tested form may be a part): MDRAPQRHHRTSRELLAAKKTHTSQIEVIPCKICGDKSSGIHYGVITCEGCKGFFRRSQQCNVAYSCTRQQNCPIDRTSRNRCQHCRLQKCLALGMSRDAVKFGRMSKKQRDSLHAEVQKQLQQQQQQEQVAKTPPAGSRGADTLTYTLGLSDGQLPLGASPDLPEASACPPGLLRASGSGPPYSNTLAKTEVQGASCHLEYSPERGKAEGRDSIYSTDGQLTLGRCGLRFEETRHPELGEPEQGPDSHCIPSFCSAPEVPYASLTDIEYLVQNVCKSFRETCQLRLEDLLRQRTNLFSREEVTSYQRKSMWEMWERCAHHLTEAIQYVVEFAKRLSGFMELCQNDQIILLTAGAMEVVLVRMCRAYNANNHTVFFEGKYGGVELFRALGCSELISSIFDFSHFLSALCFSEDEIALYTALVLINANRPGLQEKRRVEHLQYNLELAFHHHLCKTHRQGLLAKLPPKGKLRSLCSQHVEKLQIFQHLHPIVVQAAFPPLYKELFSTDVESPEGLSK
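Using a luciferase readout, inhibitors were identified by reduced reporter activity in Drosophila cells coexpressing a copper-inducible Gal4–ROR gamma fusion and UAS-driven Photinus luciferase, incubated 20 hr after 700 uM copper sulfate.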
DT40 TDP1 CPT: growth inhibition of DT40 Tdp1-/-;hTDP1 cells with camptothecin (screen for TDP1 inhibitors); chicken DT40 Tdp1-/-;hTDP1 cells + 20 nM CPT, ATP luminescence, 48 h; AID 686979; hit rate 12% among 420,000; Potency, µM (titrated, usually from 46.2 µM), for the others: at the highest dose activity change, negative = growth inhibition, actives largely listed as inhibitors; also: potency is read from the fitted curve at half-maximal effect; nearly all actives have a fitted effect of over 55% in size
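Cell growth measured by CellTiter-Glo luminescence after a minimum 48 h, 37 C compound exposure with 20 nM CPT in Tdp1-knockout DT40 cells stably expressing hTDP1, seeded 400/well; qHTS titration format.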
TDP1 cell noCPT: qHTS for Inhibitors of human tyrosyl-DNA phosphodiesterase 1 (TDP1): qHTS in cells in absence of CPT | hit rate 15% among 420,000 | DT40 Tdp1-/- hTDP1 cells, no CPT, ATP luminescence, 48 h | Potency, µM (series often up to 46.2 µM), without a hit: at the highest dose activity change, negative = growth inhibition, usual class: inhibitors; also: potency is read from the fitted curve at half-maximal effect; nearly all actives have a fitted effect of over 55% in size
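A cellular qHTS used chicken DT40 cells lacking endogenous Tdp1 but carrying stably transfected human TDP1. Compounds were applied without camptothecin, and cell growth kinetics were judged by ATP-dependent luminescence after ≥48 hr.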
Gal4-VP16 FLuc: inhibits Gal4-VP16 luciferase reporter, ROR gamma counter-screen; Drosophila S2 Gal4-VP16 UAS-luciferase, luminescence, 20 h; Potency, µM (top dose mostly 53.6 µM), without a hit: top-dose activity, negative = inhibition, most hits filed as inhibitors; hit rate 3.5% among 310,000; AID 2546;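 also: Gal4-VP16 expression switched on by copper sulfate through the metallothionein promoter; potency is read from the fitted curve at half-maximal effect; nearly all actives have a fitted effect of over 50% in size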
Numbers without * were called inactive; i = inactive; ? = inconclusive; . = not tested or not shown; [ ] = another dose, or the depositor's remark. Unless noted, calls follow the shape of the dose curve; as a rule, active = well fitted curve in the direction sought with a large enough effect; inconclusive = small, poorly fitted or top-dose-only effect, or another doubt; inactive = no such curve, though single readings can be large; an effect the other way counts as inactive or inconclusive. Unless noted, % is scaled to controls: 0 for no effect and ±100 for the full control effect.

SMILES	IL1B secr inh	LDHA inh	RORgamma inh	DT40 TDP1 CPT	TDP1 cell noCPT	Gal4-VP16 FLuc
O=C1[C@H](Cc2ccccc2)NCCCC[C@H](c2ccc(Cl)cc2)N1Cc1ccc(Cl)cc1	?	-1	.	23µM*	18µM*	.
COc1ccc(OC)c(-c2cc(C(=O)NCCc3ccccc3)c3c(-c4ccc(C)cc4)[nH]nc3n2)c1	.	-5	.	23µM*	13µM*	.
Cc1ccc2oc(=O)n(CCNC(=O)Nc3ccc(F)cc3)c2c1	.	3	.	.	.	.
c1ccc(Oc2ccc(-c3ccnc4nc(N5CCOCC5)nn34)cc2)cc1	-68*	-6	?	15µM*	16µM*	-3%[10 µM]
c1ccc2c(c1)nc1n2CCS1	9	3	5%	-2%	4%	2%
CCOC(=O)c1ccc(NC(=O)CSc2nc3c(c(=O)n2-c2ccccc2OC)SCC3)cc1	2	-2	8%	?	12µM*	-2%
COc1cc(C2Nc3ccccc3C(=O)N2C2CC2)ccc1O (stereo unspecified)	.	7	.	.	.	.
CCOC(=O)c1c(CSc2ccsc2)n(C)c2cc(Br)c(O)c(CN(C)C)c12	-53*	2	-13%	18µM*	23µM*	-10%
CC1(C(=O)Nc2ccc3c(c2)OCO3)CCN1C(=O)Cc1cccs1 (stereo unspecified)	-7	3	.	?	?	.
CCCCCn1nc(C(=O)NC2(C)CCS(=O)(=O)C2)c2ccccc2c1=O (stereo unspecified)	.	5	.	.	.	.
CCN(CC)c1ccc(C2C3=C(CC(C)(C)CC3=O)Nc3cc4c(cc32)OCO4)cc1 (stereo unspecified)	.	6	.	.	.	.
CN1C(=O)/C(=C2\SC(N)=NC2=O)c2ccccc21	-18	0	8%	18µM*	26µM*	-3%
CC1Cc2ccccc2N1C(=O)CSc1ncc(C(F)(F)F)cc1Cl (stereo unspecified)	.	5	.	.	.	.
COc1ccc(OCC(=O)Nc2ccc(N3CCN(C(=O)c4ccccc4)CC3)c(Cl)c2)cc1	i	-4	-38%	?	12µM*	?
CCC(C)c1ccccc1N1CC(C(=O)Nc2ccc(S(=O)(=O)N3CCOCC3)cc2)CC1=O (stereo unspecified)	-9	-1	.	23µM*	23µM*	.
CCOC(=O)C1(CCOC)CCN(Cc2ccncc2)CC1	22	1	-16%	15%	-4%	-12%
NC(=O)c1ccc(NC(=O)COC(=O)C2(c3cccc(F)c3)CCCC2)cc1	-13	0	20%	?	26µM*	6%
CCOC(=O)N(C)c1c(CC)nc2c(OCCC3CCCCC3)cccn12	-77*	0	.	?	16µM*	.
CC(=O)Nc1ccc(S(=O)(=O)N2c3ccc(F)cc3CCC2C)cc1 (stereo unspecified)	75	-1	.	7.3µM*	5.8µM*	.
CC(=O)/C=C/c1ccc2c(c1)S(=O)(=O)N(C1CCCC1)[C@H]2CC(C)=O	.	.	.	16µM*	7.1µM*	.
COc1cccc(OC)c1C(=O)Nc1ccccc1N1CCCCC1	-51*	-4	?	?	?	6%
Cc1c(C(=O)N2CCC(C)CC2)c(S(=O)(=O)NCCc2ccccc2)c(C)n1C	.	0	.	.	.	.
CC(=O)c1cccc(Nc2nc(-c3sc(N)nc3C)cs2)c1	-3	9	18%	12µM*	16µM*	1%
O=C(CN(Cc1ccccc1)S(=O)(=O)c1ccc2c(c1)OCCO2)N/N=C/c1ccc(F)cc1	-56*	-9	19%	-27%	-20%	-1%
O=C(Nc1cccc(Cl)c1)Nc1ncc(Cl)cc1Cl	.	0	.	.	.	.
SMILES	IL1B secr inh	LDHA inh	RORgamma inh	DT40 TDP1 CPT	TDP1 cell noCPT	Gal4-VP16 FLuc
COc1ccc(Cl)cc1NC(=O)c1nn(C)c(=O)c2ccccc12	.	-1	.	.	.	.
c1coc(CNc2ncnc3nc[nH]c23)c1	11	-7	15%	-26%	-28%	5%
CC1Cc2ccccc2N1C(=S)Nc1ccc(S(N)(=O)=O)cc1 (stereo unspecified)	-11	-7	28%	?	?	10%
C=CCn1c(-c2cc3c(s2)CCC(CC)C3)n[nH]c1=S (stereo unspecified)	49	-5	2.2µM*	?	?	?
CCCN1CN(Cc2ccccc2)CNC1=S	-1	-6	6.3µM*	-3%	-2%	7.1µM*
Cc1cc(C)cc(OCC(=O)Nc2ccc3oc(-c4ccncc4)nc3c2)c1	.	3	.	.	.	.
Cc1c(-n2cc(C(=O)O)c(=O)c3cc(F)c(N4CCCC4)c(F)c32)c(=O)n(-c2ccccc2)n1C	-16	6	-2%	16µM*	23µM*	0%
COc1ccc(/C=C(\C#N)C(=O)Nc2ccccc2C(=O)O)cc1OC(=O)c1ccccc1Cl	.	2	.	.	.	.
Cn1c(/C(C#N)=C/c2ccc(C(F)(F)F)cc2)nc2ccccc21	.	-3	.	21µM*	13µM*	.
CCOC(=O)C1(Cc2cccc(OC)c2)CCN(Cc2cccc3c2OCO3)CC1	-1	-1	6%	?	18µM*	6%
N#CCC(=O)Nc1sc2c(c1C(N)=O)CCCC2	-21	-4	?	-19%	-16%	3%
O=C(COc1ccc(C(F)(F)F)cc1[N+](=O)[O-])Nc1cccc(C(F)(F)F)c1	-10	0	-17%	24%	-16%	-3%
O=S(=O)(Cc1ncc(C(F)(F)F)cc1Cl)c1ccccc1	13	-3	?	23µM*	?	-16%
Cc1occc1C(=O)N/N=C/C=C/c1ccccc1[N+](=O)[O-]	-62*	-8	11µM*	7%	1%	?
Cc1ccccc1C(=O)N1CCC(C(=O)Nc2ccc(S(=O)(=O)N3CCOCC3)cc2)CC1	27	-6	.	?	?	.
O=C(CC1CC2CCC1C2)NCc1ccccn1 (stereo unspecified)	.	-10	.	.	.	.
Fc1cccc(/C=N/Nc2cc(N3CCOCC3)ncn2)c1	-53*	-8	9%	-4%	-10%	?
Cc1ccc(C2c3cccn3CCN2S(=O)(=O)c2ccc([N+](=O)[O-])cc2)cc1 (stereo unspecified)	.	-5	.	?	18µM*	.
O=C(Cn1cnc2onc(-c3ccc(F)cc3)c2c1=O)N1CCN(c2ccccc2F)CC1	.	-2	.	?	?	.

Bioassay records deposited in PubChem by National Center for Advancing Translational Sciences (NCATS).
